PubChem BioAssay (Tox21)
The source made the active and inactive calls. Calls come from the whole dose curve; as a rule, active = well fitted curve in the direction sought with a large enough effect in the repeat runs; inconclusive = weak or mixed curves; inactive = flat fitted curve, though single readings scatter. Non-standard residues stand in square brackets, D forms with d. Residues, ends and D or L forms follow the SMILES beside them. pGlu = O=C1CC[C@@H](C(=O)O)N1; Thz = O=C(O)[C@@H]1CSCN1

Test: qHTS assay to test for compound auto fluorescence at 460 nm (blue) in HEK293 cell free culture (AID 720681)
Settings: cell-free medium, autofluorescence 405/460 nm (blue); series mostly up to 46 µM; fluorescence, % of fluorescent control: at the top concentration
Source text: U.S. Tox21 Program National Center for Advancing Translational Sciences [NCATS] NIH Chemical Genomics Center [NCGC] U.S. Environmental Protection Agency [EPA] National Institutes of Environmental Health Sciences [NIEHS] National Toxicology Program [NTP] U.S. Food and Drug Administration [FDA] Tox21 Assay Overview: Compound auto fluorescence often interferes with screening of the compound library against various biological targets and signaling pathways. Some of these compounds may have fluorophoric properties. Such properties may interfere with the assay outputs resulting in false positives and/or negatives. To decrease such complications and ensure the compound activities are relevant in terms of biological response, the Tox21 10K compound library was screened for auto fluorescence. From the fluorophores used as reporter signals in our screening assays, the auto fluorescence equivalencies of compounds against three fluorophores have been evaluated: Triamterene, Fluorescein and Rose Bengal sodium for blue, green and red fluorescence, respectively. The fluorescence intensities were measured using Excitation/Emission wavelengths at 405/460nm, 485/535nm and 540/590nm for blue, green and red labels, respectively. This assay includes the blue fluorescence data.
Tox21 Assay Protocol Summary: 5 uL of culture medium (DMEM containing 10% FBS) per well was dispensed into black wall/clear bottom 1536-well plates using a Multidrop Combi Dispenser (ThermoFisher Scientific, Waltham, MA). After 23 nL compound or DMSO vehicle was transferred into assay plate by a pintool work station (Kalypsys, San Diego, CA), fluorescence intensities in the assay plates were measured by an Envision (PerkinElmer, Shelton, CT) plate reader using three labels for measuring blue, green and red fluorescence at […] 460, 535 and 590nm respectively.
% is set by controls: 0 for no effect and ±100 for the full control effect.

| Compound | fluorescence, % of fluorescent control | Potency |
| --- | --- | --- |
| O=S(=O)(O)Oc1ccc(C(c2ccc(OS(=O)(=O)O)cc2)c2ccccn2)cc1 | -0.0404% (inactive) | – |
| CCCCCCCCCCCCCCCCCCCCCC(=O)Nc1ccn([C@@H]2O[C@H](CO)[C@@H](O)[C@@H]2O)c(=O)n1 | -0.0368% (inactive) | – |
| CCOc1ccc(N=Nc2ccc(N)cc2N)cc1 | -0.586% (inactive) | – |
| CC[N+](C)(C)Cc1ccccc1Br | -0.0408% [at 18.6 µM] (inactive) | – |
| CC(C)c1nc(N(C)S(C)(=O)=O)nc(-c2ccc(F)cc2)c1/C=C/C(O)CC(O)CC(=O)O (stereo not given) | 0.0428% (inactive) | – |
| CC(C)CCC[C@@H](C)[C@H]1CC(=O)C2=C3CC[C@H]4C[C@@H](O)CC[C@]4(C)[C@H]3CC[C@@]21C | -0.0373% (inactive) | – |
| CCC(C)[C@H]1O[C@]2(C=C[C@@H]1C)C[C@@H]1C[C@@H](C/C=C(\C)[C@@H](O[C@H]3C[C@H](OC)[C@@H](O[C@H]4C[C@H](OC)[C@H](NC(C)=O)[C@H](C)O4)[C@H](C)O3)[C@@H](C)/C=C/C=C3\CO[C@@H]4[C@H](O)C(C)=C[C@@H](C(=O)O1)[C@]34O)O2 (stereo not given in full) | – | inactive |
| CN1CCc2c(c3ccccc3n2Cc2ccccc2)C1 | 0.0821% [at 18.6 µM] (inactive) | – |
| Clc1ccc(COC(Cn2ccnc2)c2ccc(Cl)cc2Cl)c(Cl)c1 (stereo not given) | 0.0401% [at 18.6 µM] (inactive) | – |
| CCCCCCCCCCCCCCCC(=O)OCC(COC(=O)CCCCCCCCCCCCCCC)OC(=O)CCCCCCCCCCCCCCC | 0.0062% (inactive) | – |
| CCC(=O)Oc1ccc2c(c1)CC[C@@H]1[C@@H]2CC[C@]2(C)[C@@H](OC(=O)CC)CC[C@@H]12 | -0.0074% (inactive) | – |
| C[C@]12CC[C@@H]3c4ccc(OS(=O)(=O)O)cc4CC[C@H]3[C@@H]1CCC2=O | 0.251% (inactive) | – |
| CCC(=O)NS(=O)(=O)c1ccc(-c2c(-c3ccccc3)noc2C)cc1 | 0.0652% (inactive) | – |
| COc1cc2c(cc1OC)CC(=O)N(CCCN(C)C[C@H]1Cc3cc(OC)c(OC)cc31)CC2 | 0.314% (inactive) | – |
| CC1CCC(NC(=O)N(CCCl)N=O)CC1 (stereo not given) | -0.118% (inactive) | – |
| O=P(O)(O)OC(CO)CO | -0.0888% (inactive) | – |
| C[C@H](/C=C/[C@H](C)C(C)(C)O)[C@H]1CC[C@H]2/C(=C/C=C3C[C@@H](O)C[C@H](O)C3)CCC[C@]12C | -0.0862% (inactive) | – |
| C=C1c2c(Cl)ccc(O)c2C(O)=C2C(=O)[C@]3(O)C(O)=C(C(N)=O)C(=O)[C@@H](N(C)C)[C@@H]3[C@@H](O)[C@H]12 | 2.11% [at 18.6 µM] (inactive) | – |
| O=C(CCCN1CCC(C(=O)c2ccc(F)cc2)CC1)c1ccc(F)cc1 | 0.194% (inactive) | – |
| CCCCCCOc1ccc(C(=N)N(CCCC)CCCC)c2ccccc12 | 0.164% (inactive) | – |

| Compound | fluorescence, % of fluorescent control | Potency |
| --- | --- | --- |
| C[N+](C)(CCCCCC[N+](C)(C)C1c2ccccc2-c2ccccc21)C1c2ccccc2-c2ccccc21 | -0.0484% (inactive) | – |
| CCCCCCCCCCCCCCCC(=O)OCCC1CCN(CCCN2c3ccccc3Sc3ccc(S(=O)(=O)N(C)C)cc32)CC1 | -0.0752% (inactive) | – |
| NC(=O)C[C@@H](N)C(=O)O | -0.0303% (inactive) | – |
| O=C(O)C1CCCN1 (stereo not given) | 0.101% (inactive) | – |
| CC[C@H]1NC(=O)[C@@H](NC(=O)c2ncccc2O)[C@@H](C)OC(=O)[C@H](c2ccccc2)NC(=O)[C@@H]2CC(=O)CCN2C(=O)[C@H](Cc2ccccc2)N(C)C(=O)[C@@H]2CCCN2C1=O | -0.0357% (inactive) | – |
| CC[C@@H]1/C=C(\C)C[C@H](C)C[C@H](OC)[C@H]2O[C@@](O)(C(=O)C(=O)N3CCCC[C@H]3C(=O)O[C@H](/C(C)=C/[C@@H]3CC[C@@H](Cl)[C@H](OC)C3)[C@H](C)[C@@H](O)CC1=O)[C@H](C)C[C@@H]2OC | -0.0502% (inactive) | – |
| C[C@@](Cc1ccc(O)c(O)c1)(NN)C(=O)O | 0.411% (inactive) | – |
| O=C1CC[C@@H](C(=O)N2CSC[C@H]2C(=O)O)N1 ([pGlu]-[Thz]-OH) | 0.168% (inactive) | – |
| OCC(S)CS (stereo not given) | -0.0595% (inactive) | – |
| CCCC(=O)O[C@]1(C(=O)COC(=O)CC)[C@@H](C)C[C@H]2[C@@H]3CCC4=CC(=O)C=C[C@]4(C)[C@@]3(F)[C@@H](O)C[C@@]21C | 0.0365% (inactive) | – |
| O=C(Cn1c(=O)sc2ccc(Cl)cc21)N1CCN(CCO)CC1 | 0.115% (inactive) | – |
| C=C[C@]1(C)C[C@@H](OC(=O)CSC(C)(C)CNC(=O)[C@H](N)C(C)C)[C@]2(C)[C@H](C)CC[C@]3(CCC(=O)[C@H]32)[C@@H](C)[C@@H]1O | -0.197% (inactive) | – |
| Cc1cc(-n2c(=O)[nH]c(=O)n(C)c2=O)ccc1Oc1ccc(S(=O)(=O)C(F)(F)F)cc1 | -0.022% (inactive) | – |
| C#C[C@]1(O)CC[C@H]2[C@@H]3CCC4=CC(=O)CC[C@@H]4[C@H]3C(=C)C[C@@]21CC | -0.0303% (inactive) | – |
| FCOC(C(F)(F)F)C(F)(F)F | 0.0113% (inactive) | – |
| O=C(O)CC/C=C\CC[C@@H]1[C@@H](N2CCCCC2)[C@@H](O)C[C@@H]1OCc1ccc(-c2ccccc2)cc1 | 0.0056% (inactive) | – |
| CCCCc1cc2c(=O)c(C(=O)OC)c[nH]c2cc1OCc1ccccc1 | -0.0548% (inactive) | – |
| CCOC(=O)CN[C@@H](C(=O)N1CC[C@H]1C(=O)NCc1ccc(/C(N)=N/O)cc1)C1CCCCC1 | 0.0275% (inactive) | – |
| Cn1c(O)c(N=NC(N)=S)c2ccccc21 | 1.07% (inactive) | – |
| COc1ccc(C[C@@H](C)NC[C@H](O)c2ccc(O)c(NC=O)c2)cc1 | 0.272% (inactive) | – |
